# Laboratory results reported in the supplement of paper PMC3342239.
# Structures can show the parent of a compound that is named as a salt.
# Test system: Saccharomyces cerevisiae
# Assay: fraction of cells in G1 phase (DNA content, flow cytometry); higher = more cells with unreplicated DNA (G1 delay)
# Conditions: temperature: 30 C, YPD
# How it was run: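 For the G1 fraction, the Dean-Jett-Fox G1 peak area was divided by the sum of the G1 and G2/M areas. S. cerevisiae in YPD at 30°C received library drugs and was fixed 6–7 h later for sensitized JTY2953 (diluted 1∶200 from overnight, final 20 µg/ml), 6 h later for dividing JTY2953, or 4.33 h later for BY4741. Fixed cells were stained with SYTOX Green and 10,000 events recorded by flow cytometry.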
# [1] = BY4741 PDR5+ SNQ2+, drug added to: actively dividing cells, 4.33 h
# [2] = JTY2953 pdr5 snq2 (sensitized), drug added to: actively dividing cells, 6 h
# [3] = JTY2953 pdr5 snq2 (sensitized), drug added to: cultures diluted from stationary phase, 6-7 h
Structure (SMILES),fraction of cells in G1 phase [1],fraction of cells in G1 phase [2],fraction of cells in G1 phase [3]
CC(C)C(=O)c1c(C(C)C)nn2ccccc12 [Ibudilast] (86.8386 µM),0.462,0.698,0.604
CCOC(=O)C1=C(COCCN)NC(C)=C(C(=O)OC)C1c1ccccc1Cl (stereo not drawn) [Amlodipine] (48.9134 µM),0.481,0.673,0.768
COc1c(N2C[C@@H]3CCCN[C@@H]3C2)c(F)cc2c(=O)c(C(=O)O)cn(C3CC3)c12 [Moxifloxacin HCl] (45.6725 µM),0.402,,0.212
CO[C@@]12[C@H](COC(N)=O)C3=C(C(=O)C(C)=C(N)C3=O)N1C[C@@H]1N[C@@H]12 [Mitomycin c] (59.8203 µM),0.399,,0.273
COc1ccc(CN2CCN(C(c3ccc(F)cc3)c3ccc(F)cc3)CC2)c(OC)c1OC [Lomerizine HCl] (42.685 µM),,0.558,0.638
C#C[C@]1(O)CC[C@H]2[C@@H]3CCC4=Cc5oncc5C[C@]4(C)[C@H]3CC[C@@]21C [Danazol] (59.2652 µM),,0.457,0.88
CN1CCN(CCCN2c3ccccc3Sc3ccc(C(F)(F)F)cc32)CC1 [Trifluoperazine 2HCl] (41.632 µM),,0.295,0.873
CN1CCN(C2=Nc3cc(Cl)ccc3Nc3ccccc32)CC1 [Clozapine] (61.1935 µM),0.437,,0.319
CC[C@@]1(O)C[C@H](O[C@H]2C[C@H](N(C)C)[C@H](O[C@H]3C[C@H](O)[C@H](O[C@H]4CCC(=O)[C@H](C)O4)[C@H](C)O3)[C@H](C)O2)c2c(cc3c(c2O)C(=O)c2c(O)cccc2C3=O)[C@H]1C(=O)OC [Aclarubicin] (24.6339 µM),0.431,,0.364
CC/C(=C(/CC)c1ccc(O)cc1)c1ccc(O)cc1 [Diethylstilbestrol] (74.5271 µM),,0.42,0.838
CCCCc1oc2ccccc2c1C(=O)c1cc(I)c(OCCN(CC)CC)c(I)c1 [Amiodarone] (30.9922 µM),,0.388,0.868
C=C1/C(=C\C=C2/CCC[C@]3(C)[C@@H]([C@H](C)CCCC(C)C)CC[C@@H]23)C[C@@H](O)C[C@@H]1O [Alfacalcidol] (49.9188 µM),0.469,0.651,0.606
Cc1ccc(C)c(OCCCC(C)(C)C(=O)O)c1 [Gemfibrozil] (79.8911 µM),0.51,0.667,0.611
C[C@H](CS)C(=O)N1CCC[C@H]1C(=O)O [Captopril] (92.0434 µM),,0.436,0.633
CC(C)(C)c1ccc(C(O)CCCN2CCC(C(O)(c3ccccc3)c3ccccc3)CC2)cc1 (stereo not drawn) [Terfenadine] (42.4008 µM),,0.324,0.776
O=C(CCCN1CCC(O)(c2ccc(Cl)cc2)CC1)c1ccc(F)cc1 [Haloperidol HCl] (53.2093 µM),0.462,0.762,0.617
CC(C(O)c1ccc(O)cc1)N1CCC(Cc2ccccc2)CC1 (stereo not drawn) [Ifenprodil] (61.4525 µM),0.41,0.694,0.61
Clc1ccc(COC(Cn2ccnc2)c2ccc(Cl)cc2Cl)c(Cl)c1 (stereo not drawn) [Miconazole] (48.0611 µM),,0.467,0.869
CC1CCc2c(N3CCC(O)CC3)c(F)cc3c(=O)c(C(=O)O)cn1c23 (stereo not drawn) [Nadifloxacin] (55.4956 µM),0.43,,0.281
Clc1ccc(CO/N=C(\Cn2ccnc2)c2ccc(Cl)cc2Cl)c(Cl)c1 [Oxiconazole nitrate] (46.6053 µM),,0.397,0.853
CCOC(=O)C1=C(C)NC(C)=C(C(=O)OC)C1c1cccc(Cl)c1Cl (stereo not drawn) [Felodipine] (52.0478 µM),,0.609,0.683
OC(Cn1cncn1)(Cn1cncn1)c1ccc(F)cc1F [Fluconazole] (65.3004 µM),0.441,0.711,0.611
Clc1ccc(C(Cn2ccnc2)OCc2csc3c(Cl)cccc23)c(Cl)c1 (stereo not drawn) [Sertaconazole] (45.6852 µM),,0.3,0.869
CNCCC(Oc1ccc(C(F)(F)F)cc1)c1ccccc1 (stereo not drawn) [Fluoxetine HCl] (64.655 µM),0.43,,0.17
COC1=C(OC)C(=O)C(CCCCCCCCCCO)=C(C)C1=O [Idebenone] (59.0933 µM),,0.472,0.693
c1ccc(-c2ccc(C(c3ccccc3)n3ccnc3)cc2)cc1 (stereo not drawn) [Bifonazole] (64.4325 µM),,0.474,0.758
CC[C@H](c1ccc(O)cc1)[C@@H](CC)c1ccc(O)cc1 [Hexestrol] (73.9714 µM),,0.481,0.895
CC(=O)[C@]1(O)Cc2c(O)c3c(c(O)c2[C@@H](O[C@H]2C[C@H](N)[C@H](O)[C@H](C)O2)C1)C(=O)c1ccccc1C3=O [Idarubicin] (40.2005 µM),0.14,,0.291
